TRPM1 prom inh = reduces MITF-dependent TRPM1 promoter luciferase signal; 0.83% of 330,000 active; inhibition, % at 12.5 µM; SK-MEL-5 TRPM1 promoter luciferase, 24 h;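 active = mean inhibition across replicates of 60% or more, whatever share of single replicates reaches that level; inconclusive = some that reach 60%, reason not given; inactive = mean inhibition across replicates below 60%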
C2C12 statin = protects C2C12 myotubes from simvastatin toxicity; 0.78% of 330,000 active; AID 602340; rescue of ATP level, % at 7.49 µM; ATP luminescence, 48 h; scaled: DMSO 0, geranylgeraniol control 100;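 active = mean ATP rescue above about 67%, or every replicate alone reaching that limit, limit read from the data, passing the limit was not always enough; inconclusive = no clear call, values can overlap the other calls; inactive = mean under the limit and some replicate under it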;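 note: myotubes were challenged with 10 µM simvastatin during compound exposure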
Wnt bcat act = activates Wnt/beta-catenin signaling in a reporter cell assay. activator, plate reader. activation, % at 9.35 µM. 1.2% of 300,000 active; in the data active = activation above about 30%, passing the limit was not always enough; inconclusive = no clear call, values can overlap the other calls
MITF TRPM1 HTS = MITF TRPM1 promoter activation in melanoma cells; 0.75% of 300,000 active; activation, % at 12.5 µM; AID 588334; SK-MEL-5 TRPM1-promoter luciferase, 24 h; % of positive control, neutral wells = 0;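 active = mean activation of at least 80% with every replicate also reaching 80%; inconclusive = mean reaches 80% but some replicate falls short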
esBAF inh = blocks esBAF chromatin remodeling in mouse ES cells. Bmi1-luciferase knock-in reporter, 24 h; 100% = twice the neutral-well signal. reporter increase, % at 12.5 µM. 2% of 350,000 active. AID 602393; in the data active = activation above about 40%; inconclusive = no clear call, values can overlap the other calls;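 note: a rise in the Bmi1 reporter signal indicates esBAF inhibition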
EBV LMP1 NFkB = Epstein-Barr LMP1 NF-kappaB reporter inhibition. LMP1-induced NF-kappaB luciferase reporter cells, luminescence. inhibition, % at 12.5 µM. 0.69% of 350,000 active. AID 504558; in the data active = inhibition above about 41%; inconclusive = no clear call, values can overlap the other calls
Hits are given with their value; - = inactive; ? = inconclusive; . = no result shown. The list is not random: actives were taken first. Their share in the collection is about 4%.

SMILES | TRPM1 prom inh | C2C12 statin | Wnt bcat act | MITF TRPM1 HTS | esBAF inh | EBV LMP1 NFkB
COc1ccccc1-c1cc(C(F)(F)F)nc(S(=O)(=O)CCCC(=O)N2CCCCC2C)n1 (stereo not given) | 90.8 | 84.0 | - | - | - | -
NC(=O)c1ccsc1NC(=O)c1ccc2c(c1)CCCC2 | - | - | - | - | - | -
Nc1ccc(S(=O)(=O)NN=CC=Cc2ccccc2[N+](=O)[O-])cc1 | - | - | - | - | - | -
CCOc1ccccc1NC(=O)Cn1c(=O)oc2ccccc21 | - | - | - | - | - | -
CCc1cccc(NC(=O)Nc2cccs2)c1 | - | - | . | - | 59 | -
CCOC(=O)c1[nH]c2ccc(Br)cc2c1NC(=O)CCN1CCN(C(=O)OCC)CC1 | - | 104 | - | - | - | -
Cn1c(C(=O)NCCc2c[nH]c3ccccc23)cc2sccc21 | - | - | - | 101 | 74 | -
O=c1c2ccccc2oc2ccccc12 | . | - | - | . | - | .
CSc1cnnc2ccccc12 | - | . | - | - | . | -
CCNC(=O)C[C@H]1CC[C@H]2[C@@H](COc3ccc(NC(=O)Nc4cccc(Cl)c4)cc3C(=O)N2C)O1 | . | - | . | . | - | .
COc1ccc(Cn2c(-c3ccco3)nc3oc4cc(OC)ccc4c(=O)c3c2=O)cc1 | - | - | - | - | ? | -
CN1CCN(c2ccc(NC(=O)CSc3ccccc3)cc2F)CC1 | - | . | 38 | . | - | -
O=C(Nc1ccccc1F)N1C[C@H]2[C@@H](c3ccccc31)[C@H](CO)N2C(=O)C1CCCC1 | . | - | . | . | - | .
CCC(=O)Nc1cc(-c2nn(C)c(=O)c3ccccc23)ccc1N1CCCCC1 | - | . | - | - | - | -
Cc1ccc(C(=O)CSc2nc(C(C)C)nc3ccccc23)cc1 | - | - | 36 | - | - | -
COc1ccc(NC(=O)c2ccc(-c3csc(C)n3)cc2)cc1 | - | - | - | . | 41.4 | -
Clc1ccc(-c2noc(COc3ccccc3)n2)cc1 | - | - | . | - | - | -
CCC(N=c1cc(-c2ccc(OC)c(OC)c2)oc2ccc(C)cc12)C(=O)O (stereo not given) | - | . | - | - | . | -
O=C(CC1SC(N2CCOCC2)=NC1=O)Nc1cccc(C(F)(F)F)c1 (stereo not given) | - | - | - | - | - | -
Cc1nnc(NC(=O)c2ccc(Br)cc2)s1 | - | - | - | 94 | - | -
C[C@@H]1CCCCO[C@@H](CN(C)C(=O)Nc2cccc3ccccc23)[C@H](C)CN([C@H](C)CO)C(=O)c2cc(NS(=O)(=O)c3cccs3)ccc2O1 | . | 108 | . | . | - | .
Cc1sc(NC(=O)c2cccs2)c(C(N)=O)c1C | - | - | - | - | 88.4 | -
O=C1c2sc3nc4n(c(=O)c3c2CCC1Br)CCCCC4 (stereo not given) | - | . | . | - | . | -
COc1ccc(/[N+]([O-])=C/c2ccoc2)cc1 | - | - | 41 | 106 | 80 | -
Cc1ccc(Oc2ccc(NC(=O)CSc3n[nH]c(N)n3)cc2)cc1 | - | . | - | - | . | -
SMILES | TRPM1 prom inh | C2C12 statin | Wnt bcat act | MITF TRPM1 HTS | esBAF inh | EBV LMP1 NFkB
Cc1c(NS(=O)(=O)c2cccs2)cccc1-c1nc2cccnc2s1 | - | . | - | - | . | -
COc1ccc(C(=O)NCCOc2ccccc2Cl)c(OC)c1OC | - | - | ? | 89 | 68 | -
COc1ccc(-c2oc3ccccc3c2C(=O)OCc2ccc(O)cc2)cc1 | - | - | - | - | 45 | -
O=C1CCCCC1C(=O)c1cn(-c2ccc(Cl)c(Cl)c2)nn1 (stereo not given) | - | - | - | - | 63 | -
COc1ccc(-c2cc(-c3nc4ccccn4c3NCc3ccccc3)ccc2OC)cc1 | 85.2 | - | - | - | - | -
COC(=O)COc1ccc(C)cc1-n1nc2ccccc2n1 | - | - | - | - | - | -
COC(=O)C(Cc1ccc(O)cc1)N1Cc2ccccc2C1=O (stereo not given) | - | - | - | 91 | ? | -
O=C(Nc1ccc2c(c1)OCO2)c1ccc(S(=O)(=O)N2CCCC2)cc1 | - | . | - | - | . | -
COc1ccc(CCNC(=O)CSc2nncn2N)cc1OC | - | - | . | - | - | -
C[C@H]1CN([C@@H](C)CO)C(=O)c2cc(NC(=O)Nc3cccc4ccccc34)ccc2O[C@H]1CN(C)Cc1ccc(C(=O)Nc2ccccc2N)cc1 | . | 202 | . | . | - | .
Cc1ccc(N(C)C(=O)CCNC(=O)Cn2cnc3ccccc3c2=O)cc1C | - | - | - | - | - | -
CCCCNC(=S)N1CCN(CC)CC1 | - | - | - | - | - | -
O=[N+]([O-])c1ccc(-c2cnc3ccccc3n2)cc1 | - | - | - | . | 55 | -
O=C(Nc1nc2ccc(Cl)cc2s1)c1ccc(Br)o1 | - | - | - | - | 61.8 | -
Cc1cc(C(=O)N2CCN(c3ccc([N+](=O)[O-])cc3)CC2)co1 | - | . | - | - | . | -
CC1CC(C)CN(c2ncc3c(n2)CC(c2ccc(Cl)cc2)CC3=O)C1 (stereo not given) | - | - | . | - | - | -
NC(=O)c1cccc(-c2cnc(N)c(C(=O)c3cccnc3)n2)c1 | 61 | - | . | - | - | -
CCn1c(SCC(=O)c2ccc(C)cc2)nnc1-c1ccoc1C | - | - | - | . | 88 | -
O=C(CSc1ccc(Br)c2cccc(Cl)c12)Nc1ccc(S(=O)(=O)Nc2nccs2)cc1 | - | - | - | - | - | -
Cc1cn([C@H]2C[C@H](O)[C@@H](/C=C/C(=O)NCCc3cccnc3)O2)c(=O)[nH]c1=O | . | - | - | . | - | .
CCCC(=O)NC(=S)Nc1ccccc1OC | - | - | - | . | - | -
COc1ccccc1C(=O)Nc1ccc(NC(=O)c2ccco2)cn1 | - | - | - | 92.0 | 64.2 | -
Cc1ccc(/C=N/NC(=O)c2c[nH]c3ccccc23)s1 | - | - | . | - | 59.1 | -
O=C(C[C@H]1CC[C@@H]2[C@H](COC[C@@H](O)CN2Cc2ccc(Oc3ccccc3)cc2)O1)N1CCCCC1 | . | 71 | . | . | - | .
CCc1ccc(NC(=O)c2cc(CC(C)C)on2)cc1 | . | - | 59 | . | 71 | -
SMILES | TRPM1 prom inh | C2C12 statin | Wnt bcat act | MITF TRPM1 HTS | esBAF inh | EBV LMP1 NFkB
Cc1ccc([N+](=O)[O-])cc1N=C(c1ccc([N+](=O)[O-])cc1)N1CCOCC1 | - | . | - | - | . | -
C[C@@H]1CN([C@@H](C)CO)C(=O)c2cccc(NC(=O)Nc3cccc4ccccc34)c2O[C@H]1CN(C)C(=O)Nc1ccc2c(c1)OCO2 | . | . | . | . | - | .
CCOc1ccc(C(=O)NCCO)cc1 | - | - | - | - | - | -
Cc1ccc(S(=O)(=O)NCC[C@@H]2CC[C@H](NC(=O)CCN3CCCCC3)[C@H](CO)O2)cc1 | . | - | . | . | - | .
CC1=NN(c2nc(-c3ccc(Cl)cc3)cs2)C(=O)C1 | - | - | . | - | - | -
O=C(OCC(=O)N1CCc2ccccc21)[C@@H]1CC(O)CN1S(=O)(=O)c1ccccc1[N+](=O)[O-] (stereo not given in full) | . | - | - | . | - | -

Screens deposited in PubChem BioAssay by Broad Institute.
